Data published in PubChem BioAssay (NCI).
The panel holds about 79,000 compounds, 15% with a hit somewhere; the sample as a whole holds those more often. Cut-off read from the data, not from the text of the source: active = growth inhibition above about 70%; inactive = the rest.

Legend:
[1] = NCI Yeast Anticancer Drug Screen. Data for the rad50 strain (AID 155);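 note: 0% = growth of vehicle-only cultures of the same strain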; conditions: S. cerevisiae rad50 strain growth inhibition; at 50.0 µM; active compounds read high
Summary of the method: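 A DNA repair-deficient yeast mutant serves as the test organism; compound-induced growth inhibition is calculated against vehicle-treated cells.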

[2] = NCI Yeast Anticancer Drug Screen. Data for the mec2-1 strain (AID 157); conditions: S. cerevisiae mec2-1 strain, at 50.0 µM, active compounds read high
Summary of the method: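 Cells of the genetically defined mec2-1 yeast strain are incubated with test compound. Inhibition of growth is calculated against vehicle-treated controls.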

[3] = NCI Yeast Anticancer Drug Screen. Data for the sgs1 mgt1 strain (AID 161);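 note: 0% = growth of cultures given vehicle only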; conditions: S. cerevisiae sgs1 mgt1 strain, at 50.0 µM, active compounds read high
Summary of the method: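 Genetically altered yeast, compound exposure, growth inhibition relative to vehicle.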

[4] = NCI Yeast Anticancer Drug Screen. Data for the cln2 rad14 strain (AID 165);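 note: 0% = growth equal to vehicle treated cultures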; conditions: S. cerevisiae cln2 rad14 strain, at 50.0 µM, active compounds read high
Summary of the method: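 The screen exposed genetically defined yeast (cln2 rad14) to test compounds and scored growth inhibition relative to vehicle-treated controls.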

[5] = NCI Yeast Anticancer Drug Screen. Data for the bub3 strain (AID 167); conditions: S. cerevisiae bub3 mutant strain, at 50.0 µM, active compounds read high
Summary of the method: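 Inhibition values come from growth of compound-treated mutant yeast normalised to vehicle-treated controls.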

[6] = NCI Yeast Anticancer Drug Screen. Data for the mlh1 rad18 strain (AID 175); conditions: S. cerevisiae mlh1 rad18 strain growth inhibition; at 50.0 µM; active compounds read high
Summary of the method: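 Compound-treated yeast growth, normalised to vehicle controls. Strain bears defined DNA repair mutations.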

Measured: growth inhibition

CC1=NN(C(=O)c2ccc(Cl)cc2)C(=O)/C1=C/c1ccc(Cl)cc1
inactive: [1] -28.6% | [2] -47.4% | [3] -69.2% | [4] -19.6% | [5] -33% | [6] -44.2%

O=P1(O)c2ccccc2Oc2ccccc21
inactive: [1] -4% | [2] -2.2% | [3] 7.45% | [4] 2.9% | [5] -0.95% | [6] -44.5%

O=C(Cl)c1ccc2c(c1)C(=O)NC2=O
inactive: [1] -6.55% | [2] -12.1% | [3] -19.4% | [4] 8.95% | [5] -5.95% | [6] -16.4%

CCOc1ccc(CN(CCN2CCCCC2)c2ccccn2)cc1
inactive: [1] 26.6% | [2] 9.45% | [3] 23.4% | [4] -7.4% | [5] 11.5% | [6] 24.1%

CC(=O)O[C@@H]1[C@H]2O[C@H]2[C@H]2O[C@@]2(COC(=O)c2ccccc2)[C@H]1OC(C)=O
inactive: [1] 12.8% | [2] -25.2% | [3] 24.4% | [4] -6% | [5] 0.75% | [6] -38.5%

O=C(O)CCSCCCCCCCCCCCCSCCC(=O)O
inactive: [1] 16.5% | [2] 18.9% | [3] 18.4% | [4] 18.8% | [5] -3.65% | [6] 25.8%

O=C(O)C=C(CBr)CBr
inactive: [1] 11.5% | [2] -3% | [3] -1.25% | [4] -24.1% | [5] 14.1% | [6] 9.05%

O=C(OC(=O)c1cccnc1)c1cccnc1
inactive: [1] -30.2% | [2] -9.5% | [3] -7.75% | [4] 11.5% | [5] -2.85% | [6] 6.65%

CCCCCCCCCCCO/N=C\c1c2c(O)c3c(O)c(C)c4c(c3c1O)C(=O)C(C)(O/C=C\C(OC)C(C)C(OC(C)=O)C(C)C(O)C(C)C(O)C(C)/C=C\C=C(\C)C(=O)N2)O4 (stereo not given)
inactive: [1] -4.75% | [2] -4.75% | [3] -13.7% | [4] -9.75% | [5] -5.1% | [6] 26.2%

O=C1/C(=C/c2ccc(Cl)cc2)COc2ccc(Br)cc21
inactive: [1] 26.1% | [2] 4.85% | [3] -5.1% | [4] 6.7% | [5] 1.8% | [6] -2.45%

CCCCCCCCCCCCC(CC)(C(=O)OCC)C(=O)OCC
inactive: [1] -1.6% | [2] -0.6% | [3] 13% | [4] -59.5% | [5] 1.15% | [6] -2%

CC(=O)c1c(C)nc(SSc2nc(C)c(C(C)=O)c(-c3ccc(Cl)cc3)c2C#N)c(C#N)c1-c1ccc(Cl)cc1
inactive: [1] -30.8% | [2] -7.8% | [3] -15.9% | [4] 6.35% | [5] -26.2% | [6] -2.2%

CCc1ccccc1OCC(O)CO (stereo not given)
inactive: [1] -21.9% | [2] -2.45% | [3] -6.2% | [4] -11.5% | [5] -8.85% | [6] 27.8%

Cc1ccc(C(=O)NO)cc1
inactive: [1] 28.8% | [2] -5.6% | [3] 7.65% | [4] -4.65% | [5] 13.8% | [6] 17.5%

Cc1ccc(S(=O)(=O)NC(=O)N(Cc2ccccc2)C(C)(C)C)cc1
inactive: [1] 3.4% | [2] 20.4% | [3] 16.1% | [4] -0.15% | [5] 14.2% | [6] 16.9%

Cc1ccc(-c2nc3ccccc3c(=O)n2/N=C/c2ccc(Cl)cc2Cl)cc1
inactive: [1] 9.05% | [2] 3.85% | [3] 7.65% | [4] 11.1% | [5] 7.35% | [6] 21.4%

O=C[C@@H](CO)O[C@H](C=O)c1c[nH]c(=O)[nH]c1=O
inactive: [1] -24.1% | [2] -13.2% | [3] -23.9% | [4] -10.5% | [5] -36.5% | [6] -54.5%

O=C1C2=C(c3ccccc31)C(c1ccccc1Cl)N1C(=O)CSC1=N2 (stereo not given)
inactive: [1] 67.9% | [2] 50.2% | [3] 53.5% | [4] 48.6% | [5] 53.8% | [6] 60%

N/N=C1\CC(=O)NC(=O)N1
inactive: [1] -2.15% | [2] -11.1% | [3] 1.9% | [4] 1.8% | [5] 3.05% | [6] 0.05%

O=C1OC(c2ccc([N+](=O)[O-])cc2)=N/C1=C\c1ccc(Cl)c(Cl)c1
inactive: [1] 31.9% | [2] 21.8% | [3] 43.6% | [4] 28.1% | [5] 25.2% | [6] 46.2%
